PubChem BioAssay AID1626 (SRMLSC, 2009)
Hit rate of the full screen: of about 220,000 compounds, about 2,000 (0.91%) were called active. Not shown: some 2% with an inconclusive outcome. No stated cut-off is given here; in the data, inconclusive means inhibition above about 80% without an active follow-up result; inactive means below that; test concentration not stated here. Only a sample is shown. Entries with a potency or affinity are not part of this list.

Assay: M. tuberculosis H37Rv growth inhibitors, H37Rv strain (AID 1626);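 further: bacteria incubated seven days before Alamar blue readout; 0% = bacteria only wells and 100% = bacteria with antibiotic wells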
Conditions: hits give high values, concentration not given here

SMILES | inhibition
COCCCNC(=O)c1ccc(N2CCOCC2)c(NS(=O)(=O)c2ccc(OC)cc2)c1 | -10.8% (inactive)
Cc1ccc(SC[C@H](c2ccccc2)N2CCN(CCc3ccccc3)CCC2=O)cc1 | 0.98% (inactive)
COC(=O)C(C(=O)OC)c1ccc(N)cc1 | 79.1% (inactive)
N/C(=N/OC(=O)c1ccccc1Cl)c1nonc1N | -5.25% (inactive)
N=C(N)CCCOc1ccccc1-c1ccccc1 | 4.47% (inactive)
O=C(CN1C(=O)c2ccccc2C1=O)Nc1ccc(N2CCOCC2)cc1 | 1.44% (inactive)
O=C(NCCN1CCOCC1)c1ccc2c(c1)N(Cc1cccc(F)c1)C(=O)c1ccccc1S2 | 2.5% (inactive)
Cc1cc(Cl)n2c(nc3ccccc32)c1C#N | -11.2% (inactive)
Cc1cc(Nc2c(C)n(C)n(-c3ccccc3)c2=O)n2c(nc3cc(F)c(F)cc32)c1C#N | -5.9% (inactive)
COC(=O)c1[nH]c2ccc(Br)cc2c1NC(=O)C(C)N1CCN(C2CCCCC2)CC1 (configuration not stated) | -3.42% (inactive)
CC1CCc2nc3ccccc3c(C(=O)OCC(=O)NC3CCS(=O)(=O)C3)c2C1 (configuration not stated) | -5% (inactive)
CN(C(=O)COC(=O)c1c2c(nc3ccccc13)/C(=C/c1cccc([N+](=O)[O-])c1)CCC2)C1CCS(=O)(=O)C1 (configuration not stated) | 78.5% (inactive)
Cc1nn(C)c(C(=O)Nc2ccn(Cc3ccccc3F)n2)c1[N+](=O)[O-] | -2.14% (inactive)
O=[N+]([O-])c1ccc(NCCCO)c(S(=O)(=O)N2CCOCC2)c1 | -3.72% (inactive)
COc1ccc2c(c1)c1ccccc1n2C | -6.03% (inactive)
COc1ccc2c(c1)sc(=N)n2CC(=O)Nc1cc(C)cc(C)c1 | 3.49% (inactive)

SMILES | inhibition
O=C(O)COc1ccccc1Cc1ccccc1 | -9.69% (inactive)
O=C(COc1ccc(F)cc1)N1c2ccccc2CCc2ccccc21 | 6.06% (inactive)
O=C(CCC1CCCN(c2ncccn2)C1)N1CCN(c2ccccn2)CC1 (configuration not stated) | 0.77% (inactive)
N#C/C(=C\c1ccco1)c1nc2ccccc2s1 | 4.85% (inactive)
N#C/C(=C/c1ccncc1)c1nc2ccccc2s1 | 4.82% (inactive)
Cc1ccc(OCC(=O)n2nc(C)cc2C)c(C)c1 | 10% (inactive)
COc1ccc(N2C(=O)CC(N3CCC(c4nc5ccccc5[nH]4)CC3)C2=O)cc1 (configuration not stated) | -1.11% (inactive)
O=C(CN1C(=O)NC2(CCCCCCC2)C1=O)N1CCc2ccccc2C1 | -9.98% (inactive)
COc1ccc2nc(NC(=O)CSc3nnnn3C3CCCCC3)sc2c1 | 0.53% (inactive)
CCn1nnnc1SCC(=O)Nc1nc2ccc(OC)cc2s1 | 1.9% (inactive)
O=C(CSc1nc2ccccc2s1)Nc1ccc2c(c1)OCO2 | 76.4% (inactive)
CSc1nsc(SCC(=O)Nc2cccc(C(C)=O)c2)n1 | -15.7% (inactive)
CSc1nsc(SCC(=O)Nc2nc3ccccc3s2)n1 | 52.1% (inactive)
CCOc1ccc2nc(SCC(=O)NC(=O)C(C)C)sc2c1 | 3.81% (inactive)
CSc1nsc(SCC(=O)Nc2nc3ccc(C)cc3s2)n1 | 10.3% (inactive)
CSc1nsc(SCC(=O)Nc2ccc3c(c2)OCCO3)n1 | -14.4% (inactive)
